# Article PMC7862700, “An all-to-all approach to the identification of sequence-specific readers for epigenetic DNA modifications on cytosine”
# Key:
# Assay in all cases: DAPPL (digital affinity profiling via proximity ligation, sequencing); 10 mM Tris-HCl pH 7.5, 50 mM NaCl, 1 mM DTT, 4% glycerol, room temperature, 30 min; GST-TFs on glutathione beads, 16-mer random dsDNA library, 0.1% formaldehyde crosslink after washing; high values mean tight binding
# [1] = molecular target: T1, FLI1 (Homo sapiens, UniProt Q01543 1-452); details: protein: recombinant; tags: N-terminal GST; dsDNA, one strand shown
# T1 sequence: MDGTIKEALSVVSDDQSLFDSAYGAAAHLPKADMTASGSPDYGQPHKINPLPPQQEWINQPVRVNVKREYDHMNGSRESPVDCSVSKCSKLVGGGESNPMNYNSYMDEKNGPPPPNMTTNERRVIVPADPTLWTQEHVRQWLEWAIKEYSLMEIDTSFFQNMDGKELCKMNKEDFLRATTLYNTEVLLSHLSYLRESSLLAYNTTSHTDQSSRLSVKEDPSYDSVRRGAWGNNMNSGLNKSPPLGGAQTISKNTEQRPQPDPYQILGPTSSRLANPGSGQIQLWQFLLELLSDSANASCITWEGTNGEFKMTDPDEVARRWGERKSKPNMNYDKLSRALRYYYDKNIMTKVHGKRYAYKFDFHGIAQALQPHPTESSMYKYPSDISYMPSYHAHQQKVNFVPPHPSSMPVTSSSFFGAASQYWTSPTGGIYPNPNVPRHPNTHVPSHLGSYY
# In short: (§1)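 A tag-only sample was pooled with DNA-barcoded human transcription factors that had been expressed in yeast as GST fusions and captured on glutathione beads. The pools were incubated for 30 min at room temperature with 200 nmole of a random double-stranded 16-mer DNA library in Tris/NaCl/DTT/glycerol buffer, then washed, crosslinked with 0.1% formaldehyde, proximity-ligated (BsaI/T4 ligase, 1 h, 37 °C), PCR-amplified and sequenced on an Illumina NextSeq500. Binding signal is each hexamer's read frequency for a factor divided by its frequency for the tag-only sample.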
# [2] = molecular target: T2, ELK1 (Homo sapiens, UniProt P19419 1-428); details: protein: recombinant; tags: N-terminal GST; dsDNA, one strand shown
# T2 sequence: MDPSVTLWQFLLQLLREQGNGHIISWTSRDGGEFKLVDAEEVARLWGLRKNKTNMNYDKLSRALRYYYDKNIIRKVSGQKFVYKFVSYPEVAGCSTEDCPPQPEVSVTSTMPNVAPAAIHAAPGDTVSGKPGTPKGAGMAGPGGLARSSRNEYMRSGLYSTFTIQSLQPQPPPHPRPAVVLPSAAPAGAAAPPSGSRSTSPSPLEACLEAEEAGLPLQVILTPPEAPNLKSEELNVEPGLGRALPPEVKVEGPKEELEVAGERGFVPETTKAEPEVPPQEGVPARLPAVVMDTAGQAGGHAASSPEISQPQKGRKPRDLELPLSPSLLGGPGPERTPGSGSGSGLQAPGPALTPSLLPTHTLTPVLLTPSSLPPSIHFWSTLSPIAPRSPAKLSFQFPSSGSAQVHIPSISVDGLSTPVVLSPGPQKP
# In short: as §1
# [3] = molecular target: T3, GABPA (Homo sapiens, UniProt Q06546 1-454); details: protein: recombinant; tags: N-terminal GST; dsDNA, one strand shown
# T3 sequence: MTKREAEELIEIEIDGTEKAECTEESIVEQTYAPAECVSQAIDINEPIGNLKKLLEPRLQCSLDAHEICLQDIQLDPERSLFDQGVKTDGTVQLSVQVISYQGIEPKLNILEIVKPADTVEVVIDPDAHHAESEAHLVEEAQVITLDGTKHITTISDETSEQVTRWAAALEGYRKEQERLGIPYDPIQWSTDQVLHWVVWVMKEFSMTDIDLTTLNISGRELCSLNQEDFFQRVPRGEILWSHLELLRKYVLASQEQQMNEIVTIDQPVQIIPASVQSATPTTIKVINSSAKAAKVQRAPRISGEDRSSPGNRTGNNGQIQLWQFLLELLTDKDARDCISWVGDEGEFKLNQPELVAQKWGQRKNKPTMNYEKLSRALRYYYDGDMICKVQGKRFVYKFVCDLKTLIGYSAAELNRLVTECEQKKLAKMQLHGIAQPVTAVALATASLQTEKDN
# In short: as §1
# [4] = molecular target: T4, ERG (Homo sapiens, UniProt P11308 1-479); details: protein: recombinant; tags: N-terminal GST; dsDNA, one strand shown
# T4 sequence: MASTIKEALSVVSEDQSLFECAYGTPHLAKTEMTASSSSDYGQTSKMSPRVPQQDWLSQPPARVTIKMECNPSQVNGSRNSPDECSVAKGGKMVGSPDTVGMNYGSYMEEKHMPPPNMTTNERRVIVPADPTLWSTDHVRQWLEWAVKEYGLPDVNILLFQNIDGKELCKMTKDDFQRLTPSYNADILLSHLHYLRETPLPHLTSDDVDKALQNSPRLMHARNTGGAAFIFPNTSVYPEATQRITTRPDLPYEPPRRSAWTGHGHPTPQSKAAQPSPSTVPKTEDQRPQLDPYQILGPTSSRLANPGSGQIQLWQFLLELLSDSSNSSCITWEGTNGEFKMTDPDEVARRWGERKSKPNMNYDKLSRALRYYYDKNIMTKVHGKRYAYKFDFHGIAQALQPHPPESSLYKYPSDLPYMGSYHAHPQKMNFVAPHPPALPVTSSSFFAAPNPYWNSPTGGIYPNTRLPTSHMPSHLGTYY
# In short: as §1
# [5] = molecular target: ELF1 (Homo sapiens, UniProt P32519 1-619); details: protein: recombinant; tags: N-terminal GST; dsDNA, one strand shown
# Sequence of ELF1 (P32519 whole entry): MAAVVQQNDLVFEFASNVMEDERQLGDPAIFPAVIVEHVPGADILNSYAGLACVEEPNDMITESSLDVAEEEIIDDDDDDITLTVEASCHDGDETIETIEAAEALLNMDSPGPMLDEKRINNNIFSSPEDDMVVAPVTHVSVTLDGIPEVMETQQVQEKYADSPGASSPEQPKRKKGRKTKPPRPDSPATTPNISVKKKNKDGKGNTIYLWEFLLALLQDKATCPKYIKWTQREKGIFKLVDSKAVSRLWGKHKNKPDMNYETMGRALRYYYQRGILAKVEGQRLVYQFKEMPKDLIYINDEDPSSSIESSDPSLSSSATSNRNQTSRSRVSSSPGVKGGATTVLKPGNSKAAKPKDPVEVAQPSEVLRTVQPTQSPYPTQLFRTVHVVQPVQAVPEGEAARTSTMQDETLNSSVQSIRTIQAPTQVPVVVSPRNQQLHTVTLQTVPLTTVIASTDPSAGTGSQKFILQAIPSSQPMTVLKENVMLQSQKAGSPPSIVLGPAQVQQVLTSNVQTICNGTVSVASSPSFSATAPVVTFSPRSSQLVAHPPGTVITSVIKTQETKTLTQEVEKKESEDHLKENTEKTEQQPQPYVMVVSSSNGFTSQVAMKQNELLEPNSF
# In short: as §1
# [6] = molecular target: T5, EHF (Homo sapiens, UniProt Q9NZC4 1-300); details: protein: recombinant; tags: N-terminal GST; dsDNA, one strand shown
# T5 sequence: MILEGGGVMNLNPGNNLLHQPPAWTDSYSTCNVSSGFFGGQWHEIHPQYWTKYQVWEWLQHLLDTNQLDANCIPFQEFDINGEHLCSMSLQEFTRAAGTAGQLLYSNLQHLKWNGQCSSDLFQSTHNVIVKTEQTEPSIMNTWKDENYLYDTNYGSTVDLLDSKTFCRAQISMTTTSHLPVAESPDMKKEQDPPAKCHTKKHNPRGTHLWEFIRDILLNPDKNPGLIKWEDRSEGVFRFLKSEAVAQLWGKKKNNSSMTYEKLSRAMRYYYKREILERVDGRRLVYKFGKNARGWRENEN
# In short: as §1
# [7] = molecular target: SPI1 (Homo sapiens, UniProt P17947 1-270); details: protein: recombinant; tags: N-terminal GST; dsDNA, one strand shown
# In short: as §1
# [8] = molecular target: SPIB (Homo sapiens, UniProt Q01892 1-262); details: protein: recombinant; tags: N-terminal GST; dsDNA, one strand shown
# Sequence of SPIB (Q01892 whole entry): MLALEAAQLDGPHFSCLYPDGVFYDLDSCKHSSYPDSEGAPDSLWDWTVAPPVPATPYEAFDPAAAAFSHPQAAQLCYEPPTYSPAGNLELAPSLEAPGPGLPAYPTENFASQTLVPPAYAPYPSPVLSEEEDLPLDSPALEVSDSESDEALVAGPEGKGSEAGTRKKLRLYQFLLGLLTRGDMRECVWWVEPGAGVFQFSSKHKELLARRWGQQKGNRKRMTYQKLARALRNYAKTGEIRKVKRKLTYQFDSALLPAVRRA
# In short: as §1
# [9] = molecular target: T6, ELK3 (Homo sapiens, UniProt P41970 1-407); details: protein: recombinant; tags: N-terminal GST; dsDNA, one strand shown
# T6 sequence: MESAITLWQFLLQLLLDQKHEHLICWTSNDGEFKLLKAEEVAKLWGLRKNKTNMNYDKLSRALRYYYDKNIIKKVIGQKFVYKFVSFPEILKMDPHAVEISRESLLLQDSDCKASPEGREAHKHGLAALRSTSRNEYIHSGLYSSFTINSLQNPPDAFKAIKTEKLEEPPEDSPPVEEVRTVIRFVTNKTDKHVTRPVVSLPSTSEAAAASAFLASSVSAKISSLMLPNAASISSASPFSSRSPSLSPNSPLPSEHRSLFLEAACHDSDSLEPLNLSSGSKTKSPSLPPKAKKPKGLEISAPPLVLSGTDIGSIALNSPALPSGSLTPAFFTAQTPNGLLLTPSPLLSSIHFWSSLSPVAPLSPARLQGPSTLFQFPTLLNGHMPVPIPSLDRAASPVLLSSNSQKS
# In short: as §1
# [10] = molecular target: T7, FEV (Homo sapiens, UniProt Q99581 1-238); details: protein: recombinant; tags: N-terminal GST; dsDNA, one strand shown
# T7 sequence: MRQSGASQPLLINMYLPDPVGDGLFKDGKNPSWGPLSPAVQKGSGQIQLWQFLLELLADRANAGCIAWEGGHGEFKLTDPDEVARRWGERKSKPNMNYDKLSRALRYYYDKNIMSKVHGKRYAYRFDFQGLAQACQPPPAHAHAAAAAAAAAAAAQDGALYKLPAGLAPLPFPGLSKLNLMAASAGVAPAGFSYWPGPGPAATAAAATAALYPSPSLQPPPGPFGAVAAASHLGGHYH
# In short: as §1
# [11] = molecular target: ETV5 (Homo sapiens, UniProt P41161 1-510); details: protein: recombinant; tags: N-terminal GST; dsDNA, one strand shown
# Sequence of ETV5 (P41161 whole entry): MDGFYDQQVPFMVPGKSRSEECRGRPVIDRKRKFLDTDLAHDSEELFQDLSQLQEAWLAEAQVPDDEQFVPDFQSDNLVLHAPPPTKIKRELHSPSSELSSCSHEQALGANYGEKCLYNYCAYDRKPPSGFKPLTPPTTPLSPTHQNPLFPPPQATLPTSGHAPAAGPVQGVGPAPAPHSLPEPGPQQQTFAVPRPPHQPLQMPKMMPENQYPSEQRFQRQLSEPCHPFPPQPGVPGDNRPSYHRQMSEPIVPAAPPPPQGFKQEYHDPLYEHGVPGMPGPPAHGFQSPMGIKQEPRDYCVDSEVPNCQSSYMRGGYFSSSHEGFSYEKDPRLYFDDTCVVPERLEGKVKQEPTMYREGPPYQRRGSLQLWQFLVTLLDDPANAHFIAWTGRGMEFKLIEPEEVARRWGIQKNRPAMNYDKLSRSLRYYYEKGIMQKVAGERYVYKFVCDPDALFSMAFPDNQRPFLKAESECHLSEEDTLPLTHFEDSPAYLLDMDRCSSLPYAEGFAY
# In short: as §1
# [12] = molecular target: HSF1 (Homo sapiens, UniProt Q00613 1-529); details: protein: recombinant; tags: N-terminal GST; chain copies: 3; dsDNA, one strand shown
# Sequence of HSF1 (Q00613 whole entry): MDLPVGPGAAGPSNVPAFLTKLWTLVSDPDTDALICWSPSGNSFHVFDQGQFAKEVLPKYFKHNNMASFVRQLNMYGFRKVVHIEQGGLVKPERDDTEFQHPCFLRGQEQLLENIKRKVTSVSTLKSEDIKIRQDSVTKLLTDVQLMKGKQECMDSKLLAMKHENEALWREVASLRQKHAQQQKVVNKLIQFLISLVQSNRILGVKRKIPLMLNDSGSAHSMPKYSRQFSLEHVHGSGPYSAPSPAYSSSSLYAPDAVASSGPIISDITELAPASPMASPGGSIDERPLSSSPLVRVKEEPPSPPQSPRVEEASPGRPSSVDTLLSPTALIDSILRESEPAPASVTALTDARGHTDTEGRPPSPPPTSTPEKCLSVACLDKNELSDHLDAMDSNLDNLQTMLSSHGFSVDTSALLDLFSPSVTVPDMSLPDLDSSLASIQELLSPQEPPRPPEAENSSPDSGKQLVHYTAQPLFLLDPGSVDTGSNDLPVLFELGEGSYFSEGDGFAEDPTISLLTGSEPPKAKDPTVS
# In short: as §1
# [13] = molecular target: T8, SPIC (Homo sapiens, UniProt Q8N5J4 1-248); details: protein: recombinant; tags: N-terminal GST; dsDNA, one strand shown
# T8 sequence: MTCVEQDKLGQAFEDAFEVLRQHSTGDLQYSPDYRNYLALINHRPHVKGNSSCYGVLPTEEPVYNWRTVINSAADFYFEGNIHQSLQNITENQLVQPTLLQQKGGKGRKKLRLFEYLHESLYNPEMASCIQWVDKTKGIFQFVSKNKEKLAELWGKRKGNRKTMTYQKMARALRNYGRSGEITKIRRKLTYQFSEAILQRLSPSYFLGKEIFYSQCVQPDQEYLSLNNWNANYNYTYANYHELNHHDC
# In short: as §1
# [14] = molecular target: ELF4 (Homo sapiens, UniProt Q99607 1-663); details: protein: recombinant; tags: N-terminal GST; dsDNA, one strand shown
# Sequence of ELF4 (Q99607 whole entry): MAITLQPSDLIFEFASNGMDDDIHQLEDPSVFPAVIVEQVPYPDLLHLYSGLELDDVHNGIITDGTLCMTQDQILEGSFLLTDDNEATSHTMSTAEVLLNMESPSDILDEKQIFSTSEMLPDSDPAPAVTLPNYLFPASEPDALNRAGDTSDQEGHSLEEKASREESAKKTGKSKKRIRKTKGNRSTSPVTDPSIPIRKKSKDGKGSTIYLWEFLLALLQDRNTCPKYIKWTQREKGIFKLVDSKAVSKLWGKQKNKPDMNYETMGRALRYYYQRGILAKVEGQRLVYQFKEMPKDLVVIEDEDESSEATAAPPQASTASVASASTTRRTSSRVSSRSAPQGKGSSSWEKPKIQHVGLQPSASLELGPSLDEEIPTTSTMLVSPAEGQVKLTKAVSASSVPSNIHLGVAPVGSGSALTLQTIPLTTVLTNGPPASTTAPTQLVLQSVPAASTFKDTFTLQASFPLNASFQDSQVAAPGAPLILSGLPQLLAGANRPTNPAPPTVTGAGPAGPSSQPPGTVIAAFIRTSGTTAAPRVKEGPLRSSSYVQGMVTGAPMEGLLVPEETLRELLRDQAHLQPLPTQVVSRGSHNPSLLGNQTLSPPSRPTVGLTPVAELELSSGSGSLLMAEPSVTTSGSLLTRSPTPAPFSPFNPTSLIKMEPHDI
# In short: as §1
# [15] = molecular target: T9, ELK4 (Homo sapiens, UniProt P28324-2 1-405); details: protein: recombinant; tags: N-terminal GST; dsDNA, one strand shown
# T9 sequence: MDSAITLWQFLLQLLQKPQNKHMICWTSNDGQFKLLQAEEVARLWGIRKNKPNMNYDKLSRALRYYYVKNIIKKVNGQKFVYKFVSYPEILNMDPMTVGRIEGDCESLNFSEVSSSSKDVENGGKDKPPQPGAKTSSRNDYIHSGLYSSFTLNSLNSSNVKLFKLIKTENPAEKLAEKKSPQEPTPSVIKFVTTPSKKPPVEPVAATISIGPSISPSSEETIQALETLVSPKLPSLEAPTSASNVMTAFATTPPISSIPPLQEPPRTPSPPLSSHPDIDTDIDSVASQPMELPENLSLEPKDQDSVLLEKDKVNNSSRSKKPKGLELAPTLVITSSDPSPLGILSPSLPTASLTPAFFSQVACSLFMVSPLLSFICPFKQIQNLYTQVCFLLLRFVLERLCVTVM
# In short: as §1
# [16] = molecular target: T10, ETV2 (Homo sapiens, UniProt O00321 1-342); details: protein: recombinant; tags: N-terminal GST; dsDNA, one strand shown
# T10 sequence: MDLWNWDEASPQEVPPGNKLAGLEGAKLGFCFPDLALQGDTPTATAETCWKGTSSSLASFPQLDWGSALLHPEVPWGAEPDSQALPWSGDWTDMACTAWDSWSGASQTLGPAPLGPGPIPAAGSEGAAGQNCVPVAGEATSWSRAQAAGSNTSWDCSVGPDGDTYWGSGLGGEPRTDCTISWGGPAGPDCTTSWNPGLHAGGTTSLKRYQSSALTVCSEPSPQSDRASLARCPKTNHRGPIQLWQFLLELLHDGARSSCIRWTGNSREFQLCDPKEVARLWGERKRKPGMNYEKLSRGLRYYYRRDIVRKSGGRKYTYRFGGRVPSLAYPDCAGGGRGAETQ
# In short: as §1
# [17] = molecular target: T11, ELF3 (Homo sapiens, UniProt P78545 1-371); details: protein: recombinant; tags: N-terminal GST; dsDNA, one strand shown
# T11 sequence: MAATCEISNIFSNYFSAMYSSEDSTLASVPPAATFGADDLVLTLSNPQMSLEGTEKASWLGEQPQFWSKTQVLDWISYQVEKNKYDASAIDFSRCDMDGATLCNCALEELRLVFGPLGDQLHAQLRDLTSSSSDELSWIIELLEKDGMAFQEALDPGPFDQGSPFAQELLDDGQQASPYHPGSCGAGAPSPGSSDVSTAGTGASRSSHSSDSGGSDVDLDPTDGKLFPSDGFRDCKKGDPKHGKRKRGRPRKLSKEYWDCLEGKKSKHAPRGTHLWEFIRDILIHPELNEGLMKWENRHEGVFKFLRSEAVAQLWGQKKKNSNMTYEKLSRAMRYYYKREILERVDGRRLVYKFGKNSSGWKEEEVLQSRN
# In short: as §1
# [18] = molecular target: CRX (Homo sapiens, UniProt O43186 1-299); details: protein: recombinant; tags: N-terminal GST; dsDNA, one strand shown
# Sequence of CRX (O43186 whole entry): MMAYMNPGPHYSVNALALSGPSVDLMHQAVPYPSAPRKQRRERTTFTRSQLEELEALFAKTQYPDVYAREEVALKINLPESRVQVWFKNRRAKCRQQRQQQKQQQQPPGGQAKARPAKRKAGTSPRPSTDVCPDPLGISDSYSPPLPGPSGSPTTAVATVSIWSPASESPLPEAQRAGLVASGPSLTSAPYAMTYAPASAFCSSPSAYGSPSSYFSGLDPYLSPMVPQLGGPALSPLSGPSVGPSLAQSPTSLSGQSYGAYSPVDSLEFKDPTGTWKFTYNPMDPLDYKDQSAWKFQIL
# In short: as §1
# [19] = molecular target: ETV1 (Homo sapiens, UniProt P50549 1-477); details: protein: recombinant; tags: N-terminal GST; dsDNA, one strand shown
# Sequence of ETV1 (P50549 whole entry): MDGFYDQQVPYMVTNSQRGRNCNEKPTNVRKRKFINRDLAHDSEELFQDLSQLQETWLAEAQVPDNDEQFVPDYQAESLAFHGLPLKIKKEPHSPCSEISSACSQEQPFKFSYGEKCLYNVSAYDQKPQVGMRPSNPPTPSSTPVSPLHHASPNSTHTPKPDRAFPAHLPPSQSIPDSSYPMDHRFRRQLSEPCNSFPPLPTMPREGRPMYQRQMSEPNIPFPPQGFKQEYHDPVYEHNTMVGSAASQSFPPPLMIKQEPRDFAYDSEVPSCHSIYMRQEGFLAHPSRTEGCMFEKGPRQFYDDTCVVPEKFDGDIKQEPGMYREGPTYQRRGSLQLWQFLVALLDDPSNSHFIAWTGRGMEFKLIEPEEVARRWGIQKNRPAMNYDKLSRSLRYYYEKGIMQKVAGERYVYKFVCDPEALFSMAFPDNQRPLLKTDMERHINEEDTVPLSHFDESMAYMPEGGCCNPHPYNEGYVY
# In short: as §1
sequence,measurement,setting,value
CTCCCA,binding signal,[1],"1.47 fold enrichment (6-mer frequency, TF over GST control)"
same,binding signal,[2],"1.33 fold enrichment (6-mer frequency, TF over GST control)"
same,binding signal,[3],"1.45 fold enrichment (6-mer frequency, TF over GST control)"
same,binding signal,[4],"1.38 fold enrichment (6-mer frequency, TF over GST control)"
same,binding signal,[5],"1.41 fold enrichment (6-mer frequency, TF over GST control)"
same,binding signal,[6],"1.39 fold enrichment (6-mer frequency, TF over GST control)"
same,binding signal,[7],"1.43 fold enrichment (6-mer frequency, TF over GST control)"
same,binding signal,[8],"1.36 fold enrichment (6-mer frequency, TF over GST control)"
same,binding signal,[9],"1.34 fold enrichment (6-mer frequency, TF over GST control)"
same,binding signal,[10],"1.39 fold enrichment (6-mer frequency, TF over GST control)"
same,binding signal,[11],"1.37 fold enrichment (6-mer frequency, TF over GST control)"
same,binding signal,[12],"1.17 fold enrichment (6-mer frequency, TF over GST control)"
same,binding signal,[13],"1.38 fold enrichment (6-mer frequency, TF over GST control)"
same,binding signal,[14],"1.4 fold enrichment (6-mer frequency, TF over GST control)"
same,binding signal,[15],"1.44 fold enrichment (6-mer frequency, TF over GST control)"
same,binding signal,[16],"1.08 fold enrichment (6-mer frequency, TF over GST control)"
same,binding signal,[17],"1.36 fold enrichment (6-mer frequency, TF over GST control)"
same,binding signal,[18],"1.19 fold enrichment (6-mer frequency, TF over GST control)"
same,binding signal,[19],"1.32 fold enrichment (6-mer frequency, TF over GST control)"
